{"source": "PubChem BioAssay (NCI)", "note": "About 83,000 compounds went through this panel and 20% of them were active in at least one assay; those are over-represented in the sample as a whole.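 Assay: single dose, 48 h. Readout: percent growth (0 = no net growth; negative = cell death). Active: <10.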 The source made the active and inactive calls."}
{"system": "HL-60(TB) leukemia", "assay": "NCI-60 one-dose screen, 48 h (100 = growth as untreated, 0 = no growth, -100 = all killed)", "settings": "10 µM unless noted"}
{"smiles": "CCOC(=O)c1c2c(n3ccc(NC(=O)OC(C)(C)C)cc13)C(=O)c1ncccc1C2=O", "growth": "-34.2% (active)"}
{"smiles": "NCCCCCNc1noc(Cc2c[nH]c3cc(Br)ccc23)n1", "growth": "-48.8% (active)"}
{"smiles": "Cc1ccc(NC(=O)c2cc(NCc3cc(O)ccc3O)ccc2O)cc1", "growth": "16.1% (inactive)"}
{"smiles": "CCCCC(O)Cn1ncc(C(=O)OCC)c1NC(=O)NCc1ccccc1C(F)(F)F", "note": "(stereo not given)", "growth": "76.3% (inactive)"}
{"smiles": "C=C1C(=O)O[C@H]2[C@H]1CC/C(COC(=O)NCc1c[nH]c3ccccc13)=C\\CC[C@@]1(C)O[C@@H]21", "growth": "-46.8% (active)"}
{"smiles": "O=c1[nH]c(N2CCOCC2)nc2scc(-c3ccccc3)c12", "growth": "103% (inactive)"}
{"smiles": "FC(F)(F)Oc1ccc2c(c1)C[C@H]1C[C@@H](c3ccoc3)N2O1", "growth": "104% (inactive)"}
{"smiles": "Nc1cc(-c2ccccc2)ccc1O", "growth": "49.7% (inactive)"}
{"smiles": "CN(Cc1ccccc1)Cc1ccc([N+](=O)[O-])cc1I", "growth": "85% (inactive)"}
{"smiles": "COC(=O)C1=Nc2ccc(F)cc2/C1=C\\c1sc(Nc2ccc(O)cc2)nc1O", "growth": "54.8% (inactive)"}
{"smiles": "N#Cc1cnc2ccc(NCc3cnc[nH]3)cc2c1Nc1ccc(F)c(Cl)c1", "growth": "79.4% (inactive)"}
{"smiles": "Cc1nn(-c2ccccc2)c(/N=C/N(C)C)c1/C=C/C(=O)c1ccc(Cl)cc1", "growth": "76.3% (inactive)"}
{"smiles": "C=C(C)[C@@H]1CCC[C@]2(C(=O)O)CC[C@]3(C)[C@@H](CC[C@@H]4[C@@]5(C)C/C(=C/c6ccncc6)C(=O)C(C)(C)[C@@H]5CC[C@]43C)[C@@H]12", "growth": "-5.12% (active)"}
{"smiles": "COc1ccc(-c2ccc3ncc4c(c3c2)n(-c2ccc(N3CCNCC3)c(C(F)(F)F)c2)c(=O)n4C)cn1", "growth": "-65.4% (active)"}
{"smiles": "COc1ccc(-c2cc(C(=O)N3N=C(c4ccc(N)cc4)CC3c3ccccc3)c3ccccc3n2)cc1", "note": "(stereo not given)", "growth": "-28% (active)"}
{"smiles": "CSCc1ncc(-c2ccc(C(F)(F)F)cc2)c(NC2CCCCCC2)n1", "growth": "20.7% [25 µM] (inactive)"}
{"smiles": "O=C1CCCCN1c1ccc(C2=NCCCN2)cc1", "growth": "70.7% (inactive)"}
{"smiles": "Clc1ccc2c(NCCCN3CCN(c4nc(N5CCOCC5)nc5ccccc45)CC3)ccnc2c1", "growth": "-51.5% (active)"}
{"smiles": "N=C(N)c1ccc(-c2ccc(-c3ccccc3)s2)cc1F", "growth": "-73.1% (active)"}
{"smiles": "O=C(Nc1nc(C(=O)N2CCN(C(c3ccccc3)c3ccccc3)CC2)cs1)c1ccc(NC2CCCCC2)c([N+](=O)[O-])c1", "growth": "98.5% (inactive)"}
{"smiles": "c1cc(NCCCCN2CCOCC2)c2ccc3c(ccc4c(NCCN5CCOCC5)ccnc43)c2n1", "growth": "47.2% (inactive)"}
{"smiles": "CC1CN(CCO)CC(C)O1", "note": "(stereo not given)", "growth": "102% (inactive)"}
{"smiles": "CN(C)CCCN1c2nc3ccccc3cc2Sc2cc3ccccc3nc21", "growth": "43.9% (inactive)"}
{"smiles": "S=C(SSC(=S)N(c1ccccc1)c1ccccc1)N(c1ccccc1)c1ccccc1", "growth": "85.1% (inactive)"}
{"smiles": "Cc1ccc(NC2=CC(=O)C(=O)c3ccccc32)cc1", "growth": "18.4% (inactive)"}
{"smiles": "CCCc1cc(=O)oc2c3c(c4c(c12)OC(C)(C)C=C4)O[C@@H](C)[C@H](C)C3=O", "growth": "48.3% (inactive)"}
{"smiles": "Cc1cccc(NCc2cn(-c3ccc(C(=O)O)cc3)nc2-c2ccc(C(=O)O)cc2)n1", "growth": "101% (inactive)"}
{"smiles": "C[C@]12CC[C@@H]3c4ccc(OCC(=O)O)cc4CC[C@H]3[C@@H]1CCC2=O", "growth": "84.7% (inactive)"}
{"smiles": "O=c1nc(-c2ccccc2)c2cc(-c3ccc(C(F)(F)F)nc3)ccc2[nH]1", "growth": "94.5% (inactive)"}
{"smiles": "CCCCOc1c(N)cccc1C(=O)OCCN(CC)CC", "growth": "64.3% (inactive)"}
{"smiles": "O=C1NCCN1/N=C/c1c(Cl)n(Cc2ccc(Cl)cc2)c2ccccc12", "growth": "74.4% (inactive)"}
{"smiles": "CN(C)c1ccc(N=C2C=CC(=O)C=C2)cc1", "growth": "111% (inactive)"}
{"smiles": "COc1ccc(-c2ccc(-c3ccc(C(=N)N)s3)s2)cc1Cl", "growth": "-41.8% (active)"}
{"smiles": "C[C@]12CCc3nc(Nc4ccccc4)sc3C1=CC[C@@H]1[C@@H]2CC[C@]2(C)/C(=N/NC(N)=S)CC[C@@H]12", "growth": "49% (inactive)"}
{"smiles": "C=C1C(=O)O[C@H]2[C@H]1CC/C(COC(=O)NCc1c[nH]c3ccc(F)cc13)=C\\CC[C@@]1(C)O[C@@H]21", "growth": "-32.4% (active)"}
{"smiles": "O=S(=O)(NCCCNc1nccc(-c2c(-c3ccccc3)nc3occn23)n1)c1ccc(Cl)cc1", "growth": "101% (inactive)"}
{"smiles": "O=[N+]([O-])c1ccc(OCCCOc2ccccc2)cc1", "growth": "95.5% (inactive)"}
{"smiles": "CCCCN(CCCC)CCCCCCCCC(O)c1cc2ccccc2c2ccccc12", "note": "(stereo not given)", "growth": "28.5% (inactive)"}
{"smiles": "NCCC(=O)c1ccc(Cl)cc1", "growth": "95.6% (inactive)"}
{"smiles": "C=C(C)[C@@H]1CC[C@]2(C)[C@H](CC=C3[C@@H]4CC(C)(C)CC[C@]4(C(N)=O)CC[C@]32C)[C@@]1(C)CCC#N", "growth": "16% (inactive)"}
